Bioassay records (PubChem BioAssay)
Vaccinia Venus – qHTS for Stage-Specific Inhibitors of Vaccinia Orthopoxvirus: Venus Reporter Primary qHTS | Vaccinia virus Venus reporter expression, fluorescence | Potency, µM (doses to about 36.5 µM), inactives show at the highest dose activity change, negative = inhibition, actives largely listed as inhibitors | 330,000 compounds, 0.46% hits; calls by dose curve; tested in A549 cells; also: potency is read from the fitted curve at half-maximal effect; nearly all actives have a fitted effect of over 30% in size
Vaccinia mCherry – qHTS for Stage-Specific Inhibitors of Vaccinia Orthopoxvirus: mCherry Reporter Primary qHTS; Vaccinia virus mCherry reporter infection, fluorescence; Potency, µM (top dose mostly 36.5 µM), for the others: at the highest dose activity change, negative = inhibition, most hits filed as inhibitors; 310,000 compounds, 0.63% hits; calls by dose curve; tested in A549 cells; also: potency is read from the fitted curve at half-maximal effect; nearly all actives have a fitted effect of over 35% in size
LASV entry inh – qHTS for Inhibitors of binding or entry into cells for Lassa Virus; Lassa virus pseudotype entry inhibition, cell reporter; Potency, µM (titrated, usually from 37.9 µM), inactives show at the top dose activity change, negative = inhibition, usual class: inhibitors; 300,000 compounds, 1.2% hits; calls by dose curve; tested in HEK293 cells; also: potency is read from the fitted curve at half-maximal effect; nearly all actives have a fitted effect of over 50% in size
FMDV antiviral – High Throughput Screening for Foot and Mouth Disease Virus Antivirals; FMDV antiviral cell-based qHTS; Potency, µM (titrated, usually from 57.9 µM), for the others: top-dose activity change, negative = inhibition, actives largely listed as inhibitors; 410,000 compounds, 1.2% hits; AID 1159524, 2015; calls by dose curve; tested in HEK293T cells; also: read-out not given here; potency is read from the fitted curve at half-maximal effect; nearly all actives have a fitted effect of over 45% in size
MARV entry inh – qHTS for inhibitors of binding or entry into cells for Marburg Virus; Marburg virus pseudotyped entry inhibition, cell reporter; Potency, µM (doses to about 37.8 µM), inactives show top-dose activity change, negative = inhibition, most hits filed as inhibitors; 300,000 compounds, 1.8% hits; calls by dose curve; tested in HEK293 cells; also: potency is read from the fitted curve at half-maximal effect
HCMV inh – qHTS Assay for inhibitors of the human cytomegalovirus (HCMV); HFF cells, HCMV-luciferase reporter, 72 h; hits give low values; activity change, negative = inhibition, % at 57.5 µM; 410,000 compounds, 4.5% hits; AID 1259415, 2018; in the data active = activity change below about -60%; inconclusive = no clear call, values can overlap the other calls; inactive = above about -39%
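Cell-based, HFFs, 1000 cells/well, 16 h 37C; cpds in DMSO + HCMV-luc, MOI 1 PFU/cell; 72 h 37C; OneGlo luminescence after 5 min RT; norm. to buffer vs Salinomycin 10uM.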
An asterisk follows results filed as active; i = inactive; ? = inconclusive; nt = no result given; ! = not confirmed by another sample; [ ] = remark or other dose. This is a sample that favours compounds with a hit; in the whole collection about 6.5% have one here. % is scaled to controls: 0 for no effect and ±100 for the full control effect.

SMILES	Vaccinia Venus	Vaccinia mCherry	LASV entry inh	FMDV antiviral	MARV entry inh	HCMV inh
Cc1ccc(C(=O)NCc2ccncc2)cc1S(=O)(=O)Nc1cccc(C)c1C	nt	nt	nt	70%	nt	17
CCC[C@H]1[C@@H](NC(=O)Nc2ccc(Cl)cc2)CC[C@@]23CCCN2C(=O)CCC[C@@H]13	nt	nt	nt	nt	nt	-14
CN(C)CCCNC(=S)NCC(c1ccc(Cl)cc1Cl)c1c[nH]c2ccccc12 (stereo unspecified)	?	?	10µM*	-23%	?	?
CCCN1CCN(CCCNC(=O)c2ccc3c(c2)sc2nc(-c4ccc(OC)cc4)cn23)CC1	?	4.5µM*	26%[46.1 µM]	13%	nt	nt
Nc1ccccc1C(=O)OCCOc1ccccc1	-21%	nt	?	-31%	10µM*	8
C(=C\c1ccccc1)/CN1CCN(C(c2ccccc2)c2nnnn2Cc2ccccc2)CC1 (stereo unspecified)	-11%	13%	nt	-8%	nt	7
CCOc1ccccc1N(CC(=O)Nc1cc(OC)ccc1OC)S(C)(=O)=O	nt	nt	-27%	-9%	-24%	41
CCN(CC)c1nc(-c2ccccn2)nc(-c2ccccc2)c1C#N	?	?	?	?	6.3µM*	-93*
Cc1cccc(NC2=CC(c3cccc(Br)c3)N(c3cccc(C)c3)C2=O)c1 (stereo unspecified)	-3%	-12%	22%[46.1 µM]	-19%	11%[46.1 µM]	18
Cc1onc(NC(=O)CSCC(=O)O)c1Br	2%	-3%	-15%[46.1 µM]	1%	7%[46.1 µM]	-73*
Cc1ccc(Cl)cc1N1CCN(C(=O)c2ccc3c(c2)CCN3S(C)(=O)=O)CC1	nt	nt	nt	nt	nt	-66*
CCOc1nc(Nc2cc(Cl)ccc2OC)nc(OCC)n1	-3%	nt	-17%	-5%	6%	-19
C[n+]1c(-c2ccccc2)cc(-c2ccc(Cl)cc2)cc1-c1ccccc1	-6%	i	?	?	?	?
c1ccc(CNc2ncnc3sccc23)cc1	nt	nt	nt	?	nt	-94*
OCc1ccc(-c2ccc(-c3ccc(CO)s3)o2)s1	nt	nt	nt	11%	nt	nt
O=C(O)CCn1cc(C=C2C(=O)NC(=O)NC2=O)c(-c2ccc(Br)cc2)n1	0%	-6%	23%	-2%	?	-12
Cc1cccc(N2CCN(C(=O)C3CCN(C(=O)c4cc5sccc5n4C)CC3)CC2C)c1 (stereo unspecified)	-4%[7.34 µM]	-2%[7.34 µM]	nt	?	?	-84*
COc1ccc(-n2cc(-c3ccccc3)c3c(N4CC(C)OC(C)C4)ncnc32)cc1 (stereo unspecified)	-9%	-8%	?	22µM*	?	14
Cc1ccc(-c2cc(-c3ccc(C)cc3)[n+](-c3ccccc3)c(-c3ccc(C)cc3)c2)cc1	3.5µM*	?	nt	7.1µM*	nt	nt
O=C(Nc1scc(-c2ccc(Br)cc2)c1C(=O)O)c1ccccc1F	-22%	-11%	?	12%	3.2µM*	-22
Cc1c(C(=O)Nc2cccnc2)oc2ccc(Br)cc12	?	?	?	62%	5µM*	51
COc1ccccc1NS(=O)(=O)c1cccc(NC(=O)c2cncc(Br)c2)c1	-28%	-9%	?	-5%	3.5µM*	?
O=C(NCCc1nc2ccccc2n1CCCOc1ccccc1)C1CCCCC1	-22%	12%	nt	nt	nt	nt
C=CCOc1ccc2nc(NC(=O)OC)[nH]c2c1	nt	nt	?	35%	?	?
CCOc1ccccc1NC(=O)CSc1n[nH]c(=O)n1-c1ccccc1	nt	nt	nt	-22%	nt	19
SMILES	Vaccinia Venus	Vaccinia mCherry	LASV entry inh	FMDV antiviral	MARV entry inh	HCMV inh
O=c1nccc(N/N=C/c2ccccc2O)[nH]1	?	1µM*	?	7%	5.6µM*	-91*
CCOC(=O)N1CCN(C(=O)CSc2nnc(-c3cccc(Cl)c3)o2)CC1	?	5.6µM*	nt	-17%	nt	12
Cc1ccc(-n2c(=O)[nH]c3ncccc3c2=O)cc1	-3%	i	nt	-11%	nt	-25
COc1ccc(COC(=O)N/N=C2\C[C@@H](O)[C@@H](O)[C@@H]3[C@@H]4C(=O)N(c5cccc(Oc6ccccc6)c5)C(=O)[C@@H]4CC[C@@H]23)cc1	nt	nt	nt	nt	9%[14.2 µM]	nt
CC(C)(CO)NCc1cccc(OCc2ccc(Cl)cc2)c1	-26%	-17%	?	-7%	?	?
COCc1cc(O)c(O)c(O)c1-c1c(COC)cc(O)c(O)c1O	15%	43%	nt	nt	nt	nt
CCOC(=O)c1cc(-c2ccc(C)cc2)n(CC(=O)Nc2ccc(OC)c(Cl)c2)c1C	?	-29%	nt	16%	-19%[46.1 µM]	-91*
COc1ccnc(N2CCN(c3ccc(Cl)cc3)CC2)c1C#N	-9%	-15%	-27%	?	-2%	-68*
Cc1ccc(CN2CCN(C(=O)C3CCCO3)CC2)cc1 (stereo unspecified)	2%	i	-3%	13%	6%	4
CC(Cl)=CCn1c(NCCc2ccccc2)nc2c1c(=O)n(C)c(=O)n2C	-26%	3%	nt	13µM*	nt	-87*
O=C(Nc1cccc(F)c1)C1CCN(S(=O)(=O)c2cccc3nonc23)CC1	-7%	15%	1%	?	-19%[46.1 µM]	-7
CC(NCCC(Cc1ccccc1)c1ccco1)c1ccccc1 (stereo unspecified)	-9%	-25%	nt	7%	nt	-36
CCOc1ccc2c(c1)C(C)=CC(C)(C)N2S(=O)(=O)c1ccc(NC(C)=O)cc1	nt	nt	nt	10%	nt	?
COC(=O)CCc1ccc(OCC(O)CNC(C)C)cc1 (stereo unspecified)	-18%	i	nt	-11%	nt	-64*
Cc1oc2ccc(O)c(CN3CCCCCC3)c2c1C(=O)Nc1cccc(C(F)(F)F)c1	?	-3%	?	-29%	?	-86*
Cc1nc2c(C)cccc2c2c1CCN2c1ccccc1F	-1%	i	-22%[46.1 µM]	?	?	?
O=C(Nc1ccccc1SCC1CSc2nc3ccccc3c(=O)n21)c1cccc(Cl)c1 (stereo unspecified)	-30%	nt	2.5µM*	0%	?	-96*
CC(=O)c1nn(-c2cccc(Br)c2)cc1C(=O)c1ccc(C)cc1	nt	nt	?	8%	-30%	-69*
Cc1ccc2occ(CC(=O)Nc3ccc(Cl)c(C(F)(F)F)c3)c2c1	?	?	0%[46.1 µM]	-4%	?	-78*
O=[N+]([O-])c1ccc(O)c(/C=N/Nc2ccccn2)c1	5µM*	1.8µM*	?	-22%	?	-102*
O=c1c(-c2nc3ccccc3s2)cccn1Cc1ccc(Cl)c(Cl)c1	nt	nt	4%	23%	1%	-63*
CC(NCc1ccccc1O)C12CC3CC(CC(C3)C1)C2 (stereo unspecified)	nt	nt	nt	?	nt	-87*
